Laboratory results: publication PMC4336329 (PLoS ONE, 2015)
Hit rate of the full screen: of about 310,000 compounds, about 14,000 (4.5%) showed an effect of 50% or more. The effect is printed as a negative number. The list comes from a sample in which strong results are over-represented; it also holds similar structures and randomly drawn compounds.

Target: human ether-à-go-go-related gene (hERG) potassium channel (human, UniProt Q12809)
Experiment: primary screen, population patch clamp on CHO cells stably expressing hERG; higher = less effect of the substance
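Also: peak tail current of the secondary pulse compared with the same well before compound.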

human ether-à-go-go-related gene (hERG) potassium channel, sequence (Q12809 whole entry, looked up): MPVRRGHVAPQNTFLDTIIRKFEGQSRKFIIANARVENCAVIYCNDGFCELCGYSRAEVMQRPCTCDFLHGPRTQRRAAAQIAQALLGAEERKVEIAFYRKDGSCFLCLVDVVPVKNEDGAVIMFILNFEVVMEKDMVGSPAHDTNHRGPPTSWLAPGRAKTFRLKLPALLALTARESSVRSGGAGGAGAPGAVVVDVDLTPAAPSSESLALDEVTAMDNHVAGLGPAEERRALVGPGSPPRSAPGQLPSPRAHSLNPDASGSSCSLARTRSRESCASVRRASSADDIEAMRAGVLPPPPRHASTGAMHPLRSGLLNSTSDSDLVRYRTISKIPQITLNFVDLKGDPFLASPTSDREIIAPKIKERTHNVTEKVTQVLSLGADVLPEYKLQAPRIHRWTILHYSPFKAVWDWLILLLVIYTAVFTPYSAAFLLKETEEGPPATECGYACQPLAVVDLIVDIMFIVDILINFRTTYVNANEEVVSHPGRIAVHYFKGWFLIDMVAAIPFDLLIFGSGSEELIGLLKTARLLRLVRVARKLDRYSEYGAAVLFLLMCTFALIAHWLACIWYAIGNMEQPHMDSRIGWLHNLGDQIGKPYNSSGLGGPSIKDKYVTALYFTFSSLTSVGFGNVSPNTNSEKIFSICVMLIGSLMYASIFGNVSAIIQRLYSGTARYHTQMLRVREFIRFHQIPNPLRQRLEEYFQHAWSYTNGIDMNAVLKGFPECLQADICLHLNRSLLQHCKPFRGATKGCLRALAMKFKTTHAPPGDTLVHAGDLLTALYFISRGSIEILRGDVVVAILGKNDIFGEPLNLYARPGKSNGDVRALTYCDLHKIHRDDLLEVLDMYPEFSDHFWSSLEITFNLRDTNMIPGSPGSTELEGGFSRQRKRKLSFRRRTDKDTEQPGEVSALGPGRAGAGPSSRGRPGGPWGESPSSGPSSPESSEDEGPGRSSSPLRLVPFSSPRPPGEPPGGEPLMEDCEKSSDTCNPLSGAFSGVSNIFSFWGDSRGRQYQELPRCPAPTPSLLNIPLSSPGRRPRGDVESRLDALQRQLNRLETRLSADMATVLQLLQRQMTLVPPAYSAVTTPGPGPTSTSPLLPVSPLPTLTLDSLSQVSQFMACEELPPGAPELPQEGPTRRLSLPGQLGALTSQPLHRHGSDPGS

Row | SMILES | hERG current change (%, negative = inhibition) at 10uM [%]
1 | Nc1ncnc2c1ncn2CCOc1ccccc1 | 5.18
2 | O=C(Nc1cc(S(=O)(=O)N2CCOCC2)ccc1N1CCOCC1)c1cn2ccccc2n1 | -52.3
3 | Cc1ccc(NC(=O)/C(=C/c2ccc([N+](=O)[O-])cc2)NC(=O)c2ccccc2)cc1 | -12
4 | O=C(O)c1ccccc1C(=O)N1CC=C(c2ccccc2)CC1 | 3.44
5 | Oc1ccc(/C=N/Nc2nc(-c3cccnc3)nc3ccccc23)c(O)c1 | -2.97
6 | COc1ccccc1NC(=O)c1cc(S(=O)(=O)N2CCC3(CC2)OCCO3)ccc1F | -4.73
7 | O=C(Nc1ccccc1)c1ccc(Br)c(S(=O)(=O)Nc2ccccn2)c1 | 14.5
8 | Cc1csc(NC(=O)CSc2nnc(-c3ccoc3C)n2C(C)c2ccccc2)n1 (centres unmarked) | -74.1
9 | O=C(c1cccc(S(=O)(=O)N2CCOCC2)c1)N1CCN(S(=O)(=O)c2cccs2)CC1 | 5.04
10 | COc1cccc(CNC(=O)CSc2nc3c(oc4ccccc43)c(=O)n2CC2CCCO2)c1 (centres unmarked) | -36.4
11 | C=CCCC(=O)NC1CC(C)(C)Cc2c1cnn2-c1cccc(F)c1 (centres unmarked) | -68.4
12 | CN1CCN(CC/C=C2\c3ccccc3Sc3ccc(S(=O)(=O)N(C)C)cc32)CC1 | -58
13 | C=CCNC(=O)c1nn2cccnc2c1Cl | 12.7
14 | COc1ccc(C2C(C(=O)N3CCN(c4ccccn4)CC3)CC(=O)N2c2ccc(OC)cc2)cc1 (centres unmarked) | -78.7
15 | CCOc1ccccc1NC(=O)CSc1ccc(-c2ccco2)nn1 | -16.6
16 | CCC(C)(C)C1CCC(NC(=O)N2CCN(c3ccccc3O)CC2)CC1 (centres unmarked) | -6.84
17 | COc1ccc(CN2CCCC(N3CCc4ccccc4C3)C2)c(O)c1 (centres unmarked) | -60.1
18 | CC(=O)N1CC(C)Sc2ccc(S(=O)(=O)NCc3ccccc3Cl)cc21 (centres unmarked) | -8.78
19 | CN1CCN(c2oc(-c3ccc([N+](=O)[O-])cc3)nc2C#N)CC1 | -66.1
20 | O=C(CSc1nc2ccsc2c(=O)n1CC1CCC(C(=O)O)CC1)c1ccc(Cl)cc1 (centres unmarked) | 33.9
21 | COc1ccc(NC(=O)c2ccc(-c3ccc([N+](=O)[O-])cc3)o2)cc1OC | -64.9
22 | N/C(=N\S(=O)(=O)c1ccccc1)c1ccc([N+](=O)[O-])cc1 | -30
23 | Cc1c(C(c2ccc(O)cc2)c2c(C)n(C)n(-c3ccccc3)c2=O)c(=O)n(-c2ccccc2)n1C | -7.93
24 | N#Cc1ccc(Oc2ccc(S(=O)(=O)N3CCCC3)cn2)cc1 | -35.8

Row | SMILES | hERG current change (%, negative = inhibition) at 10uM [%]
25 | CC1(C)CC(=O)C(Sc2ccccc2[N+](=O)[O-])=C(O)C1 | 4.99
26 | O=C(/C=C/c1ccc2c(c1)OCO2)Nc1cc(S(=O)(=O)N2CCOCC2)ccc1N1CCOCC1 | -55.9
27 | O=C(C1CC(=O)N(c2ccc(Cl)cc2)C1)N1CCN(Cc2ccc3c(c2)OCO3)CC1 (centres unmarked) | -67.7
28 | CC(OCC(O)CN1CCCCC1CCO)c1ccc(Cl)cc1 (centres unmarked) | 4.2
29 | Cc1cc(C)cc(NC(=O)CSc2nc3ccncc3[nH]2)c1 | 8.99
30 | COc1ccccc1Nc1nc(N)nc(CN2CCN(c3ccccc3)CC2)n1 | -52.9
31 | COc1ccccc1CNC(=O)CC(C)c1ccccc1 (centres unmarked) | 4.63
32 | CC(=O)c1cccc(NC(=O)CSc2nc(=O)n(CCN3CCOCC3)c3c2CCCC3)c1 | -11.2
33 | CCN(CC)c1ccc(NC(=O)COC(=O)COc2ccccc2[N+](=O)[O-])cc1 | 3.42
34 | COc1cc2c(cc1OC)CN(CC(=O)Nc1ccc(F)cc1)CC2 | -7.62
35 | CCOC(=O)c1nn(-c2ccc(Cl)cc2)c(C)cc1=O | -0.00902
36 | CCN(CC)S(=O)(=O)c1ccc(N2CCN(CCOc3ccc(OC)cc3)CC2)nc1 | -46.8
37 | O=C(O)C(=O)O.c1ccc(CCNC2CCCCCC2)cc1 | -4.67
38 | O=C(NCC1CC1)c1onc(CSc2ccc(F)c(F)c2)c1C(=O)NCC1CC1 | -56.1
39 | O=C(CN1CCOCC1)Nc1ncc(Cc2cccc(Cl)c2Cl)s1 | -51.4
40 | Cn1c(=O)c2c(ncn2CC(COCc2ccccc2Cl)OCc2ccccc2Cl)n(C)c1=O (centres unmarked) | -33.6
41 | O=C(Cc1ccccc1[N+](=O)[O-])Nc1ccc2c(c1)OCO2 | -40.1
42 | COc1c2ccccc2c(OC)c2ccccc12 | 12.9
43 | Cc1cc(Cl)ccc1OCC(=O)N/N=C/c1ccncc1 | -14.9
44 | Clc1ccc(CSc2nncn2-c2ccccn2)cc1 | -28.7
45 | O=C(CCCc1ccccc1)Nc1ccnn1C1CCN(Cc2ccccc2)CC1 | -77.3
46 | Brc1ccc2ncnc(NCc3ccco3)c2c1 | -39.5
47 | Cn1cnc(S(=O)(=O)Nc2ccccc2C(=O)NCC2CC2)c1 | 13.7
48 | CC(=O)c1ccc(N2CCN(CC(O)COC(c3ccccc3)c3ccccc3C)CC2)cc1 (centres unmarked) | -41

Row | SMILES | hERG current change (%, negative = inhibition) at 10uM [%]
49 | CCOc1cccc(=O)c2c(C)n(CC(=O)c3ccccc3)c(C)c12 | -6.91
50 | O=C(COC(=O)c1cc([N+](=O)[O-])ccc1N1CCOCC1)NCc1ccc(F)cc1 | -53.7
51 | O=C(O)c1cccc2c1C(=O)c1cc(Br)ccc1S2(=O)=O | 20.2
52 | Cc1[nH]c2ccccc2c(=O)c1SC(F)(F)C(F)C(F)(F)F (centres unmarked) | -5.97
53 | CN(C)CCN(Cc1ccccc1)c1ccnc(N(C)C)c1C#N | -26.7
54 | CCOc1ccc(NC(=O)c2ccccc2NC(=O)c2cccnc2)cc1 | 7.52
55 | COc1ccc2c(C(=O)c3ccc(C)cc3)n(CCCC(N)=O)[n+]([O-])c2c1 | -44.2
56 | C#CC[N+](C)(C)CCCCCCCCCCCC.[Br-] | -50.7
57 | CC(C)OP(=O)(OC(C)C)C(NC(=O)c1ccccc1)C(N)=O (centres unmarked) | -3.65
58 | O=C(CCN1C(=O)c2cccc3cccc(c23)C1=O)N1CCOCC1 | 19.9
59 | O=S(=O)(NCC(c1cccnc1)N1CCN(c2ccc(F)cc2)CC1)c1ccccc1 (centres unmarked) | -53.2
60 | CC1(C)CC(=O)C=C(Nc2ccc3c(c2)CCC3)C1 | -2.73
61 | CCOC(=O)N1CCC(NC(=O)CCc2nc(C3=CCN(C)CC3)no2)CC1 | -3.37
62 | CSc1cccc(NC(=S)NCCCO)c1 | -4.03
63 | c1ccc2[nH]c(CSc3nnc(-c4ccncc4)o3)nc2c1 | -24.8
64 | COCCCNCC#CCOc1ccc(OC)cc1.O=C(O)C(=O)O | 0.922
65 | Cc1cc(Cl)ccc1OCCCC(=O)N/N=C/c1cccc([N+](=O)[O-])c1 | 22.2
66 | CCCCN(C(=O)c1ccc([N+](=O)[O-])s1)c1c(N)n(CCCC)c(=O)[nH]c1=O | -12.9
67 | O=C(COc1ccc2ccc(=O)oc2c1)NC1CCN(Cc2ccccc2)CC1 | -55.2
68 | CCOC(=O)c1[nH]ncc1CN1CCCC(C(=O)c2cccc3ccccc23)C1 (centres unmarked) | -45.8
69 | Cc1cccc(-n2nnnc2SCC(=O)NCC2(N3CCOCC3)CCCCC2)c1C | -57.9
70 | COc1ccc(CCNC(=S)N2CCN(S(=O)(=O)c3ccccc3F)CC2)cc1 | -3.68
71 | O=C(c1ccc(F)c(S(=O)(=O)N2CCOCC2)c1)N1CCN(c2ncccn2)CC1 | -4.06
72 | CCN(CC)S(=O)(=O)c1ccc(N2CCOCC2)c(NC(=O)c2ccc(F)cc2)c1 | -72.3

Row | SMILES | hERG current change (%, negative = inhibition) at 10uM [%]
73 | O=C(NNC(=O)c1ccc([N+](=O)[O-])cc1)c1ccc(Br)cc1 | 14.5
74 | Cc1ccccc1OCc1ccc(C(=O)N2CCOCC2)o1 | 6.86
75 | O[C@@H]1C2CCCC1[C@]1(O)CCCCC1C2 (some centres unmarked) | 8.35
76 | CC(C)C[C@H](NC(=O)c1nc[nH]c1C(=O)N[C@@H](CC(C)C)C(=O)OCc1ccccc1)C(=O)OCc1ccccc1 | 16.2
77 | CC(C)Cn1c(N)c(C(=O)CSc2nc3ncc(Cl)cc3[nH]2)c(=O)n(C)c1=O | -0.019
78 | O=C(NCC(c1cccnc1)N1CCN(c2ccccc2)CC1)OCc1ccccc1 (centres unmarked) | -45.9
79 | O=C(CN1CCC(N2CCCCC2)CC1)N1CCCc2ccccc21.O=C(O)C(=O)O | 20.7
80 | CCN1C(=O)c2ccccc2S(=O)(=O)c2ccc(C(=O)NCC(OC)OC)cc21 | 6.16
81 | CCCCCOC(=O)C1[C@H]2C(=O)N(Cc3cccs3)C[C@]23C=C[C@H]1O3 (some centres unmarked) | 1.95
82 | CCOC(=O)c1cc2nc(-c3ccccc3)cc(C)n2n1 | 5.61
83 | Cc1c(C(=O)O)sc2c1c(=O)n(Cc1ccccc1)c(=O)n2C | 23.2
84 | COC(=O)c1cc2sccc2n1CC(=O)Nc1ccc(OC)c(OC)c1OC | -1.08
85 | COc1ccccc1C(=O)NNC(=O)c1ccc(Br)o1 | 14
86 | Cc1cc(NC(=O)CSc2nc(-c3ccc(Br)cc3)nc3c2c(=O)n(C)c(=O)n3C)no1 | -8.93
87 | Cc1ccc(N(C)C(=O)C2CCCN2S(=O)(=O)c2ccc3c(c2)n(C)c(=O)c(=O)n3C)cc1 (centres unmarked) | -2.28
88 | O=C(/C=C/c1ccc(F)cc1)Nc1cc(S(=O)(=O)N2CCOCC2)ccc1N1CCCC1 | -70.9
89 | COC(=O)C1=C(CN2CCN(C)CC2)NC(=O)NC1c1cc(C)ccc1C (centres unmarked) | -41
90 | Cc1ccc(NC(=O)c2cc(-c3ccccc3)n[nH]2)cc1 | 18.3
91 | Cn1c(Cn2c(=O)sc3ccccc32)nnc1SCc1ccc(F)cc1 | -21.6
92 | CCCn1c(CC)nc([N+](=O)[O-])c1Sc1ccc(C)cc1 | -0.08
93 | O=C(c1sccc1-c1ccccc1)N1CCN(S(=O)(=O)c2ccccc2F)CC1 | -49.3
94 | CSCC[C@H](NC(=O)Nc1ccc(S(N)(=O)=O)cc1)C(=O)O | 9.48
95 | O=C(NCCN1CCN(C(=O)c2cccc(Br)c2)CC1)C(=O)NCc1ccccc1 | -70
